From PubChem BioAssay (NCATS) come the findings set out here.

A number with no mark means an inactive call. Records with an inconclusive call do not appear. The source made the active and inactive calls. Unless noted, the call rests on the fitted dose curve; in most records, active means well fitted curve in the direction sought with a large enough effect; inconclusive means small, poorly fitted or top-dose-only effect, or another doubt; inactive means no such curve, though single readings can be large; an effect the other way counts as inactive or inconclusive.

Assay [1] is described as follows: P-glycoprotein substrates identified in KB-8-5-11 adenocarcinoma cell line, qHTS therapeutic library screen (AID 1346987). Further: nearly all actives have a fitted effect of over 65% in size. Further: potency means the concentration at half of the fitted maximal effect. Put shortly: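 P-gp-mediated resistance screen: KB-8-5-11 cells treated 72 h with compounds in dose-response. CellTiter-Glo viability.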
For orientation: In qHTS, concentration-response curves come from the screen itself.

The nature of assay [2]: Natriuretic polypeptide receptor (hNpr1) antagonism - Pilot counterscreen GloSensor control cell line (AID 1347045; calls by dose curve; further: on the % scale 0 is the no-effect control and ±100 the full control effect). The essentials:
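This counterscreen uses HEK293 cells expressing the GIP/pGS-40F cGMP biosensor. Compound-treated cells are challenged with 50 uM sodium nitroprusside, and the luciferase signal is compared before and after stimulation.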
(A counterscreen serves to expose hits that act by an unwanted route or on another target.)

For assay [3], the target named is Atrial natriuretic peptide receptor 1 (Homo sapiens) (UniProt P16066). Description: Natriuretic polypeptide receptor (hNpr1) antagonism - Pilot screen (AID 1347049; calls by dose curve;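 further: agonist-evoked cGMP luminescence read 20 min after hNppA addition; on the % scale 0 is the no-effect control and ±100 the full control effect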). The essentials: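 HEK293 cells co-expressing hNpr1 and the GloSensor pGS-40F cGMP luciferase sensor were preloaded with 2% GloSensor reagent for 2 h. Compounds were added for 30 min at room temperature, then cells were stimulated with 0.1 nM hNppA for 20 min before luminescence readout.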

The target of assay [4] is Atrial natriuretic peptide receptor 2 (Homo sapiens) (UniProt P20594). Description: Natriuretic polypeptide receptor (hNpr2) antagonism - Pilot subtype selectivity assay (AID 1347050; calls by dose curve; further: on the % scale 0 is the no-effect control and ±100 the full control effect). The essentials: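 cGMP-sensor HEK293/hNpr2 cells; 2% GloSensor reagent 2 h RT; compounds 30 min; baseline luminescence read; 1 nM hNppC agonist 20 min RT; final luminescence read by CCD camera. Antagonism = reduced post-agonist signal.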

Assay [5] can be described thus: NS1 protein of Zika virus - qHTS assay to identify small molecule inhibitors in human HEK 293 cells (AID 1347053).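 Further: plate controls were infected untreated cells for no effect and uninfected cells for full effect; nearly all actives have a fitted effect of over 55% in size.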 Put shortly: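 HEK 293 cells, seeded 20 h at 37 C, were pretreated with compound 1 h, then infected with ZIKV MR766 (MOI = 0.5) for 24 h. NS1 was read by TR-FRET with two anti-NS1 antibodies, normalized to uninfected and infected wells.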
In assay [6] the target is T1, Tyrosine-protein phosphatase non-receptor type substrate 1 (Homo sapiens) + Leukocyte surface antigen CD47 (Homo sapiens) (UniProt P78324+Q08722). The experiment in a line: CD47-SIRPalpha protein protein interaction - LANCE assay qHTS validation (AID 1347057; active means well fitted curve in the direction sought with a large enough effect in the signal ratio, with a control signal flat, not every such curve was filed as active; the % refers to the signal ratio; further: 0% is about no effect). Put shortly:
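First, His-tagged CD47 and Eu-labelled anti-His antibody met the compound for 30 min; next, site-specifically biotinylated SIRPalpha was added for 30 min; finally streptavidin-APC was added before reading the TR-FRET ratio.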

The target of assay [7] is T1, Tyrosine-protein phosphatase non-receptor type substrate 1 (Homo sapiens) + Leukocyte surface antigen CD47 (Homo sapiens). Description: CD47-SIRPalpha protein protein interaction - HTRF assay qHTS validation (AID 1347058; active means well fitted curve in the direction sought with a large enough effect in the signal ratio, not every such curve was filed as active; the % refers to the signal ratio; further: 0% is about no effect). Put shortly: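 TR-FRET read (Ch1/Ch2 ratio) of soluble extracellular CD47 and Avi-biotinylated SIRPalpha domains in PBS pH 7.4 with 0.05% IGEPAL; 7-point compound titration. Sequential 30 min room-temperature steps; non-biotinylated SIRPalpha as control inhibitor.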
In general terms: TR-FRET usually uses a lanthanide donor and a delayed reading to cut background.

The target is the same in assay [8]. Description: CD47-SIRPalpha protein protein interaction - Alpha assay qHTS validation (AID 1347059).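 Further: bead proximity luminescence from CD47 binding SIRPalpha after compound preincubation with SIRPalpha; on the % scale 0 is the no-effect control and ±100 the full control effect.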 The essentials:
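Soluble extracellular domains: Avi-tag biotinylated SIRPalpha (25 nM) preincubated 30 min RT with compound, then 6His-CD47 (12.5 nM) 30 min; Ni-NTA acceptor and streptavidin donor beads (10 ug/mL) 30 min, AlphaScreen read. PBS pH 7.4, 0.05% IGEPAL.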

Assay [9] deals with Parathyroid hormone/parathyroid hormone-related peptide receptor (Homo sapiens) (UniProt Q03431). Description: qHTS for PTHR1 Agonists: Optimization Screen against the NCGC LOPAC library (AID 1347079).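 Further: GloSensor cAMP luminescence in HEK-293 GP2 cells expressing human PTHR1 with IBMX; 0% is about no effect.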 Put shortly:
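Compounds were tested across a qHTS titration. PTHR1-expressing GP2 cells report cAMP rises via GloSensor luminescence after 1 hr compound exposure at 37C with IBMX present.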

A short description of assay [10]: qHTS for Inhibitors of the Functional Ribonucleoprotein Complex (vRNP) of Lassa (LASV) Arenavirus: LASV Primary Screen - GLuc reporter signal (AID 1347082; calls by dose curve; tested in HEK293 reporter line; further: on the % scale 0 is the no-effect control and ±100 the full control effect; nearly all actives have a fitted effect of over 60% in size).
Assay [11] in a line: qHTS for Inhibitors of the Functional Ribonucleoprotein Complex (vRNP) of Lassa (LASV) Arenavirus: Viability assay - alamar blue signal for LASV Primary Screen (AID 1347083; calls by dose curve; tested in HEK293 reporter line; further: on the % scale 0 is the no-effect control and ±100 the full control effect; nearly all actives have a fitted effect of over 80% in size).
Assay [12] in a line: qHTS for Inhibitors of the Functional Ribonucleoprotein Complex (vRNP) of Lymphocytic Choriomeningitis Arenaviruses (LCMV): Viability assay - alamar blue signal for LCMV Primary Screen (AID 1347085; calls by dose curve; tested in HEK293 reporter line; further: on the % scale 0 is the no-effect control and ±100 the full control effect; nearly all actives have a fitted effect of over 80% in size).
Assay [13] concerns the target Nucleoprotein (Lymphocytic choriomeningitis virus (strain Armstrong)) (UniProt P09992). Description: qHTS for Inhibitors of the Functional Ribonucleoprotein Complex (vRNP) of Lymphocytic Choriomeningitis Arenaviruses (LCMV): LCMV Primary Screen - GLuc reporter signal (AID 1347086; calls by dose curve; further: on the % scale 0 is the no-effect control and ±100 the full control effect; nearly all actives have a fitted effect of over 70% in size).
Assay [14] is described as follows: qHTS of pediatric cancer cell lines to identify multiple opportunities for drug repurposing: Primary screen for TC32 cells (AID 1347089). Further: on the % scale 0 is the no-effect control and ±100 the full control effect; nearly all actives have a fitted effect of over 60% in size. The essentials: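 In the primary qHTS, MIPE compounds were tested at 11 concentrations (0.78 nM to 46 µM) and NPC compounds at 8 (0.59 nM to 46 µM) on TC32 cells for 48 h. CellTiter-Glo luminescence gave viability.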
Assay [15] can be described thus: qHTS of pediatric cancer cell lines to identify multiple opportunities for drug repurposing: Primary screen for SJ-GBM2 cells (AID 1347091). Further: potency means the concentration at half of the fitted maximal effect. Put shortly:
(§1)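 Eight- or eleven-point concentration series, 48 h treatment at 37 degrees C in growth media; readout CellTiter-Glo luminescence. Potency and efficacy were taken from the concentration-response curves.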

The nature of assay [16]: qHTS of pediatric cancer cell lines to identify multiple opportunities for drug repurposing: Primary screen for A673 cells (AID 1347092). Further: on the % scale 0 is the no-effect control and ±100 the full control effect; nearly all actives have a fitted effect of over 45% in size. The essentials: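 48 h compound exposure, A673, 500-1,000 cells/well, 37 degrees C/5% CO2. MIPE: 11-point, 0.78 nM-46 µM; NPC: 8-point, 0.59 nM-46 µM (final). Readout CellTiter-Glo luminescence after 15 min RT.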
Assay [17] in a line: qHTS of pediatric cancer cell lines to identify multiple opportunities for drug repurposing: Primary screen for DAOY cells (AID 1347090).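 Further: plate controls were DMSO for no effect and bortezomib for full effect; nearly all actives have a fitted effect of over 55% in size.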 The essentials: as §1
A short description of assay [18]: qHTS of pediatric cancer cell lines to identify multiple opportunities for drug repurposing: Primary screen for SK-N-MC cells (AID 1347093). Further: potency means the concentration at half of the fitted maximal effect. The essentials:
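Metabolically active cells were quantified by ATP-dependent luminescence (CellTiter-Glo, 15 min at room temperature) following 48 h treatment. Cells had been plated at 500-1,000 per well and settled for 5 h beforehand.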

Assay [19] is described as follows: P-glycoprotein substrates identified in KB-3-1 adenocarcinoma cell line, qHTS therapeutic library screen (AID 1346986). Further: nearly all actives have a fitted effect of over 60% in size. The settings on record: KB-3-1 parental cells viability, CellTiter-Glo, 72 h; at 44.5 µM (top of the series) unless noted. The essentials: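 KB-3-1 parental cells and P-gp-overexpressing KB-8-5-11 (colchicine omitted during assay) plated at 500 cells/well, dosed in dose-response, incubated 72 h at 37 degree C. CellTiter-Glo luminescence read; KB-8-5-11 also tested with tariquidar.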

T1 sequence (P78324 whole entry, looked up): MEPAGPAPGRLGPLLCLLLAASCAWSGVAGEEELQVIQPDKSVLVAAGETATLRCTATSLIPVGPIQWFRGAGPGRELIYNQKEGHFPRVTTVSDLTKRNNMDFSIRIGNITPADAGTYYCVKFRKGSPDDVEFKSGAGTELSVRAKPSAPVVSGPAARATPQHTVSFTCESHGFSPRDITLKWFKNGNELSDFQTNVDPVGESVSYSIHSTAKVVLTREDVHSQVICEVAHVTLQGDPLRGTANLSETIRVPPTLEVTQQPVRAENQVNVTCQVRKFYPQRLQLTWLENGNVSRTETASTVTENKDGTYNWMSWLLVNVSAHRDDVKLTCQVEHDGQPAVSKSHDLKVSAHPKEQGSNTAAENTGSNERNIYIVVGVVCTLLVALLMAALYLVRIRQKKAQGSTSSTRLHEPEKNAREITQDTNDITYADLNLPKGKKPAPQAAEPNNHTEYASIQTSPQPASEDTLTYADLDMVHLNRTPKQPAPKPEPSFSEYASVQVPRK
T1 sequence (Q08722 whole entry, looked up): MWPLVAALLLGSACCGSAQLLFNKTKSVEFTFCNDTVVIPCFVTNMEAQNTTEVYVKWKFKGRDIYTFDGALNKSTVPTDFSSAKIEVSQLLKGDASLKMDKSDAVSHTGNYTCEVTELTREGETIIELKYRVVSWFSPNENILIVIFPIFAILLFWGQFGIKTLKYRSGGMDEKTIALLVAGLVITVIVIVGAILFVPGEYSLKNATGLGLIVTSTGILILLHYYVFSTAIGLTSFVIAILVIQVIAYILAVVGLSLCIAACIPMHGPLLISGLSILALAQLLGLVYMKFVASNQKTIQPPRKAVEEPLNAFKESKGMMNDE
Parathyroid hormone/parathyroid hormone-related peptide receptor (Homo sapiens), sequence (Q03431 whole entry, looked up): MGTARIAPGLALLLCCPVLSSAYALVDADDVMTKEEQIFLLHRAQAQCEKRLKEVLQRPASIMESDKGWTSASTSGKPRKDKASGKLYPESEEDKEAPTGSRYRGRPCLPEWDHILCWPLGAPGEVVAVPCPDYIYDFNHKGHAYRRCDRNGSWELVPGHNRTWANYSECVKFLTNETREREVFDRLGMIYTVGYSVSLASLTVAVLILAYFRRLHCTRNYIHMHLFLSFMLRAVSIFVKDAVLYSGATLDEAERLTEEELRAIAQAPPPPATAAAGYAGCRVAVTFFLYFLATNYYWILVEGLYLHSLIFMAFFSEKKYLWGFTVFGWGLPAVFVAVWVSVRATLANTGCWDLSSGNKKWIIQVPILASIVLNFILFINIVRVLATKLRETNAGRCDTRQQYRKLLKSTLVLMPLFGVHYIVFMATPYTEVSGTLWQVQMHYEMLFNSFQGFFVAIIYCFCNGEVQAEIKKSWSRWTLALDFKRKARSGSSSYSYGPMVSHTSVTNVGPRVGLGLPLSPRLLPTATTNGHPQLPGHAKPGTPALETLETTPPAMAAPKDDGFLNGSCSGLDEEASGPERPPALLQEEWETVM
Atrial natriuretic peptide receptor 2 (Homo sapiens), sequence (P20594 whole entry, looked up): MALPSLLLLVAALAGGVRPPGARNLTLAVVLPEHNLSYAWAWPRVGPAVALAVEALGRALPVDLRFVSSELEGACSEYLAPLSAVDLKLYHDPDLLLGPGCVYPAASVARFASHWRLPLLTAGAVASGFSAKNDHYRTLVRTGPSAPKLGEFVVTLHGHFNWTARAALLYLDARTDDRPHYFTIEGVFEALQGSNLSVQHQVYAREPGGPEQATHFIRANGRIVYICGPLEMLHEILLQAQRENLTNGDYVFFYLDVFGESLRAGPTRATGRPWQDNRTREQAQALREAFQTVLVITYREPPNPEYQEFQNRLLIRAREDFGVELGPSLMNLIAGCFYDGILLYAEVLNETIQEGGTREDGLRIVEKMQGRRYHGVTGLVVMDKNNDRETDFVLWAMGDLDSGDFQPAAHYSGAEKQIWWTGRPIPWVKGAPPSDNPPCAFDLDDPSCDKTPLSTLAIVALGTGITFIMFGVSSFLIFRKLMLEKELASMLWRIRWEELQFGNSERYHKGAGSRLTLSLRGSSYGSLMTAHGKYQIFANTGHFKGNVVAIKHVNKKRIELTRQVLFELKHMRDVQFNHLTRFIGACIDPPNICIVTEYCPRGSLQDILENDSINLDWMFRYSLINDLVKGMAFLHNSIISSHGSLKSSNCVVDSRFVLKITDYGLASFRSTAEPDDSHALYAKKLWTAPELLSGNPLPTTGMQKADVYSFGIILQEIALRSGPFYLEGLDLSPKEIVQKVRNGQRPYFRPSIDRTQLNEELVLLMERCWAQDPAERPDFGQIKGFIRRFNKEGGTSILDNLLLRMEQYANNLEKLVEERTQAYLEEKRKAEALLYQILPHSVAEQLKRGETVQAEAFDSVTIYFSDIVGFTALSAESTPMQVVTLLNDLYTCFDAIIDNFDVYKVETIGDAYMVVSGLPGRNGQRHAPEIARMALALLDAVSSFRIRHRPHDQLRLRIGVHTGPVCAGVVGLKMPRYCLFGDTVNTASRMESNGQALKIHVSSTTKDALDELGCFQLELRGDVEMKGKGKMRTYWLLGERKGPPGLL
Atrial natriuretic peptide receptor 1 (Homo sapiens), sequence (P16066 whole entry, looked up): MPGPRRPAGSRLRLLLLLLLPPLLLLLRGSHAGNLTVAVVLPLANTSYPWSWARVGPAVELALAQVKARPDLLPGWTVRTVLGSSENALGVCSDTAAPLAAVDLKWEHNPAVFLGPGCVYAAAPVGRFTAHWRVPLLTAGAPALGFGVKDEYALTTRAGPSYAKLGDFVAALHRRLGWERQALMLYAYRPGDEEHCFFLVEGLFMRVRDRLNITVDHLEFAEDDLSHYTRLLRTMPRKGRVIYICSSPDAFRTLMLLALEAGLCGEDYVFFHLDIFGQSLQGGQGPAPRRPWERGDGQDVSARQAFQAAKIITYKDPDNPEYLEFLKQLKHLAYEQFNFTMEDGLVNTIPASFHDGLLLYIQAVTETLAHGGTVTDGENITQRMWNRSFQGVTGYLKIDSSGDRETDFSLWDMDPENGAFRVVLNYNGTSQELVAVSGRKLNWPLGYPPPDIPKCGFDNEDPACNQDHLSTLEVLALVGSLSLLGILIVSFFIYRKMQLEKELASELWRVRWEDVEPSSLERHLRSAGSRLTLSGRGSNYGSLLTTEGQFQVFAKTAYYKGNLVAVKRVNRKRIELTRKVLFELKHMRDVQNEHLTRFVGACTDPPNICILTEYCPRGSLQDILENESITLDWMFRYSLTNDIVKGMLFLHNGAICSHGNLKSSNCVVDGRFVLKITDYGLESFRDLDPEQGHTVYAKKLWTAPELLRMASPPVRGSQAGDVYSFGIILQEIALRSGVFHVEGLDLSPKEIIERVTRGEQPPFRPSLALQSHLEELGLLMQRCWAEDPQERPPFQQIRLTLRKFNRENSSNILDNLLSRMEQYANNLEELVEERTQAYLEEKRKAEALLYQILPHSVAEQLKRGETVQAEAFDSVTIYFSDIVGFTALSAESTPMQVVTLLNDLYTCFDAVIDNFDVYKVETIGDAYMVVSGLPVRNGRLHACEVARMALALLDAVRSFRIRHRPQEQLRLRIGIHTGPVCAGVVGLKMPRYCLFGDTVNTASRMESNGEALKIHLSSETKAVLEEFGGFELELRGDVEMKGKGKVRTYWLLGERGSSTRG
Nucleoprotein (Lymphocytic choriomeningitis virus (strain Armstrong)), sequence (P09992 whole entry, looked up): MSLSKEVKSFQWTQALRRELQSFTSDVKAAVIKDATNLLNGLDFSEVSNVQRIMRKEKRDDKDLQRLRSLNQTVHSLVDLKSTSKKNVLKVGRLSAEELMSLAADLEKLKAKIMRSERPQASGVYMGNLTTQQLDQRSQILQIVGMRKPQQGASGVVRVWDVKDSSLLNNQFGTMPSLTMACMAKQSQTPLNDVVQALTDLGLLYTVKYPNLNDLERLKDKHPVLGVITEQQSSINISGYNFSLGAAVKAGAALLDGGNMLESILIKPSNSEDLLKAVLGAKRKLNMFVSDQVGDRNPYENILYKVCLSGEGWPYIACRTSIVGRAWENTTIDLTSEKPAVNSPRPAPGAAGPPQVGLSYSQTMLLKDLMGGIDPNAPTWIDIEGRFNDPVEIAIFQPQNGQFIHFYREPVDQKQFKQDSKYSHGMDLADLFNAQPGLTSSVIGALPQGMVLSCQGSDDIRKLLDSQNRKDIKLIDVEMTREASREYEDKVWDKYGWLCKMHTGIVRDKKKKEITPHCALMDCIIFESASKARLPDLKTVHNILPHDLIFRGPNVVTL

Turning to `COC(=O)C(c1ccccc1)C1CCCCN1` (stereo not given), the Potency entry in assay [1] is “inactive”.
As to `CC(C)N(CCC(C(N)=O)(c1ccccc1)c1ccccn1)C(C)C` (stereo not given), the Potency result in [1], in assay [10], in assay [11], in [12], in [13] and in assay [14] was “inactive” throughout. Further, the Potency entry in assay [15] and in [16] was “inactive” in each case. The compound was called inactive in assay [2], in assay [3], in [4], in assay [5], in assay [6] and in assay [7]. Further, the outcome in [8] and in assay [9] was inactive.
Regarding `CN=C1CN(O)C(c2ccccc2)=c2cc(Cl)ccc2=N1`, the Potency entry in assay [1] is “inactive”.
Regarding `CCCCC/C=C\C/C=C\C/C=C\C/C=C\CCCC(=O)NCC(=O)O`, the activity change, negative = cytotoxicity in [1] is 0.883% [at 5.11 µM]. Also, the compound was called inactive in [2], in assay [3], in assay [4], in assay [5] and in assay [9]. Also, the Potency entry in [10], in [11], in assay [12], in assay [13], in assay [14] and in assay [15] was “inactive” in each case. For the same compound, the Potency entry in assay [16] was “inactive”.
Regarding `O=C1Nc2ccc(Cl)cc2C(c2ccccc2)=NC1O` (stereo not given), the Potency result in assay [1] was “inactive”.
Regarding `c1ccc2c(c1)sc1ccccc12`, the Potency entry in assay [1], in [10], in assay [11], in [12], in [13] and in assay [14] was “inactive” in each case. Besides, the Potency entry in [17], in assay [15] and in assay [16] was “inactive” throughout. The compound was called inactive in assay [5].
On to `C=C(C)[C@H]1CN[C@H](C(=O)O)[C@H]1CC(=O)O`, for which the Potency entry in assay [1], in assay [10], in assay [11], in [12], in assay [13] and in assay [14] was “inactive” in each case. In addition, the Potency entry in assay [17], in [15], in assay [16] and in [18] was “inactive” throughout. For the same compound, the compound was called inactive in assay [3], in assay [4], in [5], in assay [6], in [7] and in assay [8]. Also, in [9], the compound was classed as inactive.
As for `CCCC(C)(COC(N)=O)COC(N)=O`, the Potency entry in assay [1] is “inactive”.
In the case of `C=CCN1C[C@H](C)N([C@H](c2ccc(C(=O)N(CC)CC)cc2)c2cccc(OC)c2)C[C@H]1C`, the outcome in assay [19] was “inactive [at 9.29 µM]”. The activity change, negative = cytotoxicity in assay [1] is -6.15% [at 9.29 µM]. In addition, in [5], the compound was called inactive. Also, the Potency result in assay [10], in assay [11], in assay [12], in assay [13], in [14] and in assay [15] was “inactive” throughout. Also, the Potency entry in [16] and in assay [18] was “inactive” in each case.
Take `CC(C)c1cccc(C(C)C)c1O`: the Potency entry in assay [1], in assay [10], in assay [11], in [12], in assay [13] and in assay [14] was “inactive” throughout. Also, the Potency entry in assay [15] and in assay [16] was “inactive” throughout. The compound was classed as inactive in [2], in assay [3], in [4], in assay [6], in assay [7] and in [8]. Also, in [9], the result was inactive.
Consider `O=C(O)CCCc1ccc(N(CCCl)CCCl)cc1`, for which the result in [19], in assay [2], in [3], in [4] and in assay [9] was inactive. For the same compound, the Potency result in assay [1], in assay [10], in assay [11], in [12], in [13] and in [14] was “inactive” in each case. Further, the Potency result in assay [17] and in assay [16] was “inactive” in each case. Besides, the Potency in assay [15] was 13.2 µM (active); in assay [18] it was 20.9 µM (active).
Take `O=C(Nc1ccc(Br)cc1)c1cc(Br)cc(Br)c1O`: in assay [1], the Potency is 4.61 µM (active). Further, the compound was called inactive in assay [5]. The Potency result in assay [10], in assay [11], in assay [12], in assay [13] and in assay [14] was “inactive” each time.
`CN1C(=O)CC(=O)N(c2ccccc2)c2cc(Cl)ccc21`: the Potency result in assay [1] was “inactive”.
On to `Cc1ncsc1CCCl`, for which the Potency result in assay [1], in assay [10], in assay [11], in assay [12], in [13] and in assay [14] was “inactive” throughout. Also, the Potency result in assay [15] and in [16] was “inactive” each time. The call in assay [2], in assay [3], in assay [4], in assay [5], in [6] and in assay [7] was inactive. In addition, the result in assay [8] and in assay [9] was inactive.
